Measurements: the supplement of paper PMC11741263, “Chemoproteomic Profiling of C. albicans for Characterization of Anti-fungal Kinase Inhibitors” (bioRxiv, 2025)

These targets were tested with Cc1[nH]nc2ccc(-c3cc(OC[C@@H](N)Cc4ccccc4)cnc3-c3ccoc3)cc12 (assay: MIB bead binding, log2 fold change vs DMSO (log2 ratio); higher = less competition (weaker engagement)). Conditions: 0.1 µM.

UniProt Q5AG71, sequence (Q5AG71 whole entry): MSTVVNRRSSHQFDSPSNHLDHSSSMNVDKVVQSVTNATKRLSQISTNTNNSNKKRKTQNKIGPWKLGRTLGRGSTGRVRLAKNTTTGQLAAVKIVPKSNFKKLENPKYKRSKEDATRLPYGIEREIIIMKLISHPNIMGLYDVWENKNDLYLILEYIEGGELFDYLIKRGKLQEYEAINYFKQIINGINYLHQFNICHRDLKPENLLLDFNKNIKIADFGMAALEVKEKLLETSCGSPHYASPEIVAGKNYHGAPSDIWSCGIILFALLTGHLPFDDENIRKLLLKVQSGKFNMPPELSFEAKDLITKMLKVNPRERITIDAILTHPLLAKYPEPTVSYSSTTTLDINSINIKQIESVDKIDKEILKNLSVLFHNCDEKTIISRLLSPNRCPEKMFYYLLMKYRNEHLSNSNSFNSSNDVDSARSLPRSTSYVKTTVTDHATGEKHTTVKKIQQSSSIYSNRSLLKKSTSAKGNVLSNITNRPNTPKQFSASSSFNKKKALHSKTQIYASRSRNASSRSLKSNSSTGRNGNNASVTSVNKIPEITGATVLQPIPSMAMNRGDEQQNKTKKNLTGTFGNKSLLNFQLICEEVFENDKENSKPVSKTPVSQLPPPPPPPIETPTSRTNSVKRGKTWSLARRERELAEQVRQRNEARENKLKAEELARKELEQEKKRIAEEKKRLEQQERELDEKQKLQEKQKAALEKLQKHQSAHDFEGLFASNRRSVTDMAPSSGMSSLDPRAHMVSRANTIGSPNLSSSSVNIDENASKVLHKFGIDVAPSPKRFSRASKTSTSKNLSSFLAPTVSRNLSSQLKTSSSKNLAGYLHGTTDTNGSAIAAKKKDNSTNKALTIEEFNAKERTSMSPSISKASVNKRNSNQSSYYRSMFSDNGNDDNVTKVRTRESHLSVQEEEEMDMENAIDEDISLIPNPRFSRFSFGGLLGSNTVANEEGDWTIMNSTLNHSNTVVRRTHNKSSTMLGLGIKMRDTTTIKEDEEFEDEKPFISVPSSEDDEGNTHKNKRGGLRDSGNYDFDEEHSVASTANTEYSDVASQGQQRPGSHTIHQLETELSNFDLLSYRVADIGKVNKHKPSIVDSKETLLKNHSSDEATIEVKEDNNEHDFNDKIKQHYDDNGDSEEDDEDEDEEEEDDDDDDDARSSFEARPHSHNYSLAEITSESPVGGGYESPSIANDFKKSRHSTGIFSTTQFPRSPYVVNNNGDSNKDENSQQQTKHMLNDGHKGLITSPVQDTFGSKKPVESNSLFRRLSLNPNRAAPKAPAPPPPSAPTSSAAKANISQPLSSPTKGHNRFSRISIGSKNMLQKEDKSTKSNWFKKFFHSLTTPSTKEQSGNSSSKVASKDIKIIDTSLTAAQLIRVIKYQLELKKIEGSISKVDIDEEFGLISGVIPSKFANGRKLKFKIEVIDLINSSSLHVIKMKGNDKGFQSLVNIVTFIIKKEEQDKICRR
UniProt P50613, sequence (P50613 whole entry, looked up): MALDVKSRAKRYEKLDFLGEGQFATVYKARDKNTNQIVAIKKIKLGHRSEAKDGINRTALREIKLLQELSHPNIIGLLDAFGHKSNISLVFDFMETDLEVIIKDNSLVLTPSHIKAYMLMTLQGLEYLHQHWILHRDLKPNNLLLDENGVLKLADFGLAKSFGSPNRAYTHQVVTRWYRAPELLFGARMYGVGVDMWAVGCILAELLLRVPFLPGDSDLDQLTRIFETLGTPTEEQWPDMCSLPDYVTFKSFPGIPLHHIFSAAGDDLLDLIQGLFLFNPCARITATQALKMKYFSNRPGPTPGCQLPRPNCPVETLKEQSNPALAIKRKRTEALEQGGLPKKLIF
UniProt P52497, sequence (P52497 whole entry): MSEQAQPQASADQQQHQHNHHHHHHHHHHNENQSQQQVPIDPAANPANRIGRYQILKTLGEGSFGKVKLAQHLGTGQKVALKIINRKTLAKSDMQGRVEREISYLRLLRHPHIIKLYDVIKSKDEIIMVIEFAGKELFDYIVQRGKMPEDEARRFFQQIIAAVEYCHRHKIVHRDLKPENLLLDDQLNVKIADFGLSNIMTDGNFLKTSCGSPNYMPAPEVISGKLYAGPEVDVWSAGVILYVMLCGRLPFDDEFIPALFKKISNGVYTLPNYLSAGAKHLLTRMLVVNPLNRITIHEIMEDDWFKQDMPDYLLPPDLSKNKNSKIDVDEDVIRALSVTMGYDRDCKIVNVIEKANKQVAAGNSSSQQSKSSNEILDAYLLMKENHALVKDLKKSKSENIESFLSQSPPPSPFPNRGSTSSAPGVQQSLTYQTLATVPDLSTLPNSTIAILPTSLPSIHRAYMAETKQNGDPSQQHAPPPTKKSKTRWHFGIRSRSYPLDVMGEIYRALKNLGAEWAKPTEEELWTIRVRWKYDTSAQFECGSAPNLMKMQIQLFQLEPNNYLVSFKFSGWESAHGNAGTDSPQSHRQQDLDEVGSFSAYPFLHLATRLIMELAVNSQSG
UniProt Q9HGY5, sequence (Q9HGY5 whole entry): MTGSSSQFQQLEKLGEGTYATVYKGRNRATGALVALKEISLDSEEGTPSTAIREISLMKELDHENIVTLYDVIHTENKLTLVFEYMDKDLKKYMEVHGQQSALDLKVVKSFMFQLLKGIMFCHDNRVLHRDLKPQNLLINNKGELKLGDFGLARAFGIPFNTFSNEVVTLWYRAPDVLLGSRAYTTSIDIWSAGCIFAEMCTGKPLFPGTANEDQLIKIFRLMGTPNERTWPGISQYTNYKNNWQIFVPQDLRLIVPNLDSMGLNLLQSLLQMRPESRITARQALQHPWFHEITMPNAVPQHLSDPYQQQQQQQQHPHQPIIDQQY
UniProt Q5AHG6, sequence (Q5AHG6 whole entry): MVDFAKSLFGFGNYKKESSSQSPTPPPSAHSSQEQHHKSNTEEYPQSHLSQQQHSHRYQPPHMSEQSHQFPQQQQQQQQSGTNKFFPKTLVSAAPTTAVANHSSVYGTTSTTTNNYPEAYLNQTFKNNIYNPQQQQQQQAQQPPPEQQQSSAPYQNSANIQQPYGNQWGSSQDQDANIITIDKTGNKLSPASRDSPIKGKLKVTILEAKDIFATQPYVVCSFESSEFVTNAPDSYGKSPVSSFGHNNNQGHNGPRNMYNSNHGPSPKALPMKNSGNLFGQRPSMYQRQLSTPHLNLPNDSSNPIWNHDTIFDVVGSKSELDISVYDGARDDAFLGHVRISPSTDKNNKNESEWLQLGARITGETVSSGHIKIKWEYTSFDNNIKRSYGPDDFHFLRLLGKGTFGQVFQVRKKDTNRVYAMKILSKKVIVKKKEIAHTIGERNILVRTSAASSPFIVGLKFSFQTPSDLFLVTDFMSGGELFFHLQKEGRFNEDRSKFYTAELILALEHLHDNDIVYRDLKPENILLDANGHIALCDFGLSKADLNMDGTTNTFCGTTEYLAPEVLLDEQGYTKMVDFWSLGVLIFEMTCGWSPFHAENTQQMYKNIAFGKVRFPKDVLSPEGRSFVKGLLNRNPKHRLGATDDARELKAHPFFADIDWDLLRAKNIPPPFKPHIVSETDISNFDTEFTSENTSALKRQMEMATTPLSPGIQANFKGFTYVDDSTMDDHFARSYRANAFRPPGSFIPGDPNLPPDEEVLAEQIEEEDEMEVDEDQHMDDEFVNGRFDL
UniProt P36507, sequence (P36507 whole entry, looked up): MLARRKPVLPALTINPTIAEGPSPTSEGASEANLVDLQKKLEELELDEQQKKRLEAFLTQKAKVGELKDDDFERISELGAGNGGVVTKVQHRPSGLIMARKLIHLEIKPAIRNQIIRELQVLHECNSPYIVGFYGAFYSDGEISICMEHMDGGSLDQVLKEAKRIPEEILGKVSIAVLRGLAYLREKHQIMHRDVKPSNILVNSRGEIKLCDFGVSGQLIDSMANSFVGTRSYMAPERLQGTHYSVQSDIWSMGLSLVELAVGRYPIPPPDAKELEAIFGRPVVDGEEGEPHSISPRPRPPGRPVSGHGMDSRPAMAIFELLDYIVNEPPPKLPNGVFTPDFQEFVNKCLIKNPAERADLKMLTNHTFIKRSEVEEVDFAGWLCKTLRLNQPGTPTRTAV
UniProt Q5A599, sequence (Q5A599 whole entry): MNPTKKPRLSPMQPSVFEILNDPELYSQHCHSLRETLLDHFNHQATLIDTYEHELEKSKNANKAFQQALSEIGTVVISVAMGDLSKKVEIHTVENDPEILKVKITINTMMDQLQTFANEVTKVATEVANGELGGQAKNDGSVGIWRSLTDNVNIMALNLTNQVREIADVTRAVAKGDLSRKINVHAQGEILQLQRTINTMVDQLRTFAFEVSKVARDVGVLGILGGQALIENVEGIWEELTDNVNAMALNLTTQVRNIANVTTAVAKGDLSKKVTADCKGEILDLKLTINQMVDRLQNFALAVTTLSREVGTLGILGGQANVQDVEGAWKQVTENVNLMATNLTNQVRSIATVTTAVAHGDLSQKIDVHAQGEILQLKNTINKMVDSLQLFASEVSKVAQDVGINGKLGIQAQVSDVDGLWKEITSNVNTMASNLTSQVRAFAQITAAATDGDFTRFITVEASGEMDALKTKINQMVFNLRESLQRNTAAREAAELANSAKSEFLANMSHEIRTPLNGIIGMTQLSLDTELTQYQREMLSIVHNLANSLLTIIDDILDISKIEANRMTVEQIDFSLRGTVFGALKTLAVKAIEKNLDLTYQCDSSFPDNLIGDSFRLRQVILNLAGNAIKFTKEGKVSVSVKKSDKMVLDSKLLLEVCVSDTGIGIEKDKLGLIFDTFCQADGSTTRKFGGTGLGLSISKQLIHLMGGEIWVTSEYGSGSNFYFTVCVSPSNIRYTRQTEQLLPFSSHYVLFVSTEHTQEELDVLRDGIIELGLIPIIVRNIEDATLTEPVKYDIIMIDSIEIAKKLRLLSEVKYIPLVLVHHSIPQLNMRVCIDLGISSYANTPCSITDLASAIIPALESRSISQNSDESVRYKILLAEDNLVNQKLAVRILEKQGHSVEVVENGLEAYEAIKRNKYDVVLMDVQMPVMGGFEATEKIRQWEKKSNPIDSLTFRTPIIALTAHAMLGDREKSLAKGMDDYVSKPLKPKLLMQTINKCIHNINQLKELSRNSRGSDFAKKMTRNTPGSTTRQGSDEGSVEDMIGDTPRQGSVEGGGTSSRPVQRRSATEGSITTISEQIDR

Target	MIB bead binding (log2)
CDC7 (UniProt O00311)	-0.0168
CTK1	-0.0626
MCK1	-0.0754
KIN2	-0.0805
TPK2	-0.0872
CAK1 (UniProt P50613)	-0.167
SNF1 (UniProt P52497)	-0.272
YPK1	-0.0854
KIN3	0.0483
IKS1	-0.323
orf19.4518	-0.0101
PBS2	-0.000679
CAALFM_C106360WA	-0.234
CKA1	-0.241
PHO85 (UniProt Q9HGY5)	0.238
CMK2	0.0395
MKC1	-0.00282
AKL1	-0.106
YAK1	-0.229
PKH3	-0.246
SCH9 (UniProt Q5AHG6)	-0.2
orf19.4144	-0.0982
NIK1 (UniProt Q5A599)	-0.731
MKK2 (UniProt P36507)	0.148
CMK1	0.142
orf19.3456	-0.328
HSL1 (UniProt Q5AG71)	0.351

Same assay, conditions: 1 µM

Target	MIB bead binding (log2)
CDC7 (UniProt O00311)	-0.237
CTK1	-0.159
MCK1	0.0618
KIN2	-0.118
TPK2	0.0369
CAK1 (UniProt P50613)	0.067
SNF1 (UniProt P52497)	-0.136
YPK1	-0.539
KIN3	0.0107
IKS1	-0.0927
orf19.4518	-0.0109
PBS2	-0.0528
CAALFM_C106360WA	-0.165
CKA1	0.0806
PHO85 (UniProt Q9HGY5)	0.232
CMK2	0.585
MKC1	0.0129
AKL1	-1.01
YAK1	-0.0276
PKH3	-0.128
SCH9 (UniProt Q5AHG6)	-0.178
orf19.4144	-0.112
NIK1 (UniProt Q5A599)	0.254
MKK2 (UniProt P36507)	-0.183
CMK1	0.154
orf19.3456	-0.791
HSL1 (UniProt Q5AG71)	0.197

Same assay, conditions: 10 µM

Target	MIB bead binding (log2)
MCK1	-1.02
KIN2	-0.154
TPK2	-2.41
CAK1 (UniProt P50613)	-2.18
SNF1 (UniProt P52497)	-1.78
YPK1	-1.48
KIN3	-0.586
orf19.4518	-0.0364
PBS2	-0.766
CKA1	-2.47
PHO85 (UniProt Q9HGY5)	-0.87
MKC1	-1.76
AKL1	-5.4
YAK1	-2.8
PKH3	-0.466
SCH9 (UniProt Q5AHG6)	-1.05
orf19.4144	-2.63
MKK2 (UniProt P36507)	-1.11
CMK1	-0.566
HSL1 (UniProt Q5AG71)	-0.67
